# Screening data as filed in PubChem BioAssay.
# Most compounds without a hit are left out; they make up all but 1.5% or so of the library.
# APE1 inh-1 – qHTS Assay for Inhibitors of the Human Apurinic/apyrimidinic Endonuclease 1 (APE1); AID 2517, 2012; 350,000 tested, 0.35% active; DNA repair nuclease/redox regulator APEX1 (Homo sapiens), P27695; Potency, µM (top dose mostly 65.8 µM), actives largely listed as inhibitors; recombinant APE1, TAMRA/BHQ-2 abasic DNA cleavage fluorescence; also: nearly all actives have a fitted effect of over 55% in size
# Target sequence (P27695 whole entry, looked up): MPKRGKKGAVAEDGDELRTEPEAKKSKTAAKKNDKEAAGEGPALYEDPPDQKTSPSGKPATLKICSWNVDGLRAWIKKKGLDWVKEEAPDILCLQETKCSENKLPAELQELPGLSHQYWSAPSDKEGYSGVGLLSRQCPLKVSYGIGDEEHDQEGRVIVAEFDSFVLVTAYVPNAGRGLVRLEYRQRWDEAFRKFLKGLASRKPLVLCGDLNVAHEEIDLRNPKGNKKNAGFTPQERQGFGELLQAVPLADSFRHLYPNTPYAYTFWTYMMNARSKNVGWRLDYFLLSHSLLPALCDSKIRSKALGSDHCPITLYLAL
#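 APE1 at 0.75 nM preincubated 15 min at room temperature with compound. Reaction then started with 50 nM double-stranded THF-abasic substrate labelled with TAMRA/BHQ-2, and 525/598 nm fluorescence read kinetically. Activity taken as third-minus-first read difference, normalized to DMSO and NSC13755 controls.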
# PI5P4Ka inh – qHTS for Inhibitors of phosphatidylinositol 5-phosphate 4-kinase (PI5P4K) | Phosphatidylinositol 5-phosphate 4-kinase type-2 alpha (Homo sapiens), P48426 | PI5P4Kalpha enzyme, ADP-Glo luminescence, 60 min; active compounds read low | max response, % | 330,000 tested, 1.2% active | AID 652105, 2013; active = max response of -50% or lower; inconclusive = between -30% and -50%; inactive = -30% or higher; also: value at the top dose of about 77 µM
# Target sequence (P48426 whole entry, looked up): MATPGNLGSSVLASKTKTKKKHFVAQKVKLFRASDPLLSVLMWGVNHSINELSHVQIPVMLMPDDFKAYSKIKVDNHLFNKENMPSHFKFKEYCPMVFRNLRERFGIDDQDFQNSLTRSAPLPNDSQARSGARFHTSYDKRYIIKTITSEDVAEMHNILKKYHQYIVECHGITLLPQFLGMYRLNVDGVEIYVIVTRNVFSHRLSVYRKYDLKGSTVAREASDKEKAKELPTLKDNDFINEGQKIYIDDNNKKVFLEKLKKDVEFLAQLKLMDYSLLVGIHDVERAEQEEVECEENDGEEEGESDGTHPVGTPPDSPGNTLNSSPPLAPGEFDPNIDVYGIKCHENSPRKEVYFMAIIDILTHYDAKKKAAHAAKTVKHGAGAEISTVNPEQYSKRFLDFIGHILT
#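 Single end-point luminescence (ADP-Glo) quantified ADP from PI5P4Kalpha turnover; ATP 5 microM final, 1 h at RT, 0.1% CHAPS and 0.28 mM EGTA in HEPES pH 7.4.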
# BLM inh-1 – qHTS Assay for Inhibitors of Bloom's syndrome helicase (BLM). AID 2528, 2010. RecQ-like DNA helicase BLM (Homo sapiens), P54132. recombinant BLM DNA unwinding, fluorescence dequenching. Potency, µM (top dose mostly 56.1 µM), most hits filed as inhibitors. 350,000 tested, 0.2% active; also: nearly all actives have a fitted effect of over 35% in size
# FEN1 inh – qHTS Assay for the Inhibitors of Human Flap endonuclease 1 (FEN1); 390,000 tested, 0.35% active; Potency, µM (highest dose often 114 µM), most hits filed as inhibitors; Recombinant FEN1 flap cleavage, fluorescence, 15 min; P39748; also: nearly all actives have a fitted effect of over 65% in size
#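 Enzyme 10 nM, 15 min RT preincubation with compound; start with substrate 50 nM final; reads at 0 and 15 min; qHTS titration, four-parameter Hill fit.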
# RECQ1 inh-1 – qHTS Assay for Inhibitors of RecQ-Like Dna Helicase 1 (RECQ1); ATP-dependent DNA helicase Q1 (Homo sapiens), P46063; RECQ1 DNA unwinding, red fluorescence kinetic read; Potency, µM (titrated, usually from 57.3 µM), usual class: inhibitors; 240,000 tested, 0.54% active; AID 2549, 2010; also: nearly all actives have a fitted effect of over 30% in size
#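 50 nM RECQ1T1 preincubated 15 min with compound in Tris pH 8.0 buffer with MgCl2, DTT, Tween-20 and 2.5 ug/ml poly(dI-dC); started with 200 nM TAMRA/BHQ-2 forked duplex and 2 mM ATP. Unwinding read as fluorescence (525/598 nm), two reads 2 h apart.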
# WRN helicase inh – qHTS for Inhibitors of WRN Helicase; AID 651768, 2012; 360,000 tested, 0.46% active; WRN helicase unwinding, fluorescent forked duplex, kinetic; Potency, µM (highest dose often 114 µM), actives largely listed as inhibitors; also: nearly all actives have a fitted effect of over 55% in size
#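 Primary qHTS, 1536-well format. 20 nM WRN + compound, 15 min RT; start with 100 nM forked fluorophore/quencher duplex, 2 mM ATP (final); kinetic read ex 525/em 598 nm.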
# DNA dye displace – Counterscreen for APE1 Inhibitors: Fluorescent Dye Displacement Assay; shares compounds with APE1 inh-1; 480 tested, 7% active; Potency, µM (highest dose often 28.5 µM), most hits filed as inhibitors; DNA fluorescent dye displacement counterscreen, fluorescence;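 also: loss of thiazole orange fluorescence as the dye is displaced from duplex DNA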
# Endo IV inh – Counterscreen for APE1 Inhibitors: qHTS Assay for Inhibitors of Endonuclease IV. shares compounds with APE1 inh-1. E. coli Endo IV, fluorogenic AP-site DNA cleavage. 560 tested, 4% active. Potency, µM (highest dose often 27.1 µM), most hits filed as inhibitors
# APE1 inh-2 – Confirmation qHTS Assay for Inhibitors of the Human Apurinic/apyrimidinic Endonuclease 1 (APE1); shares compounds with APE1 inh-1; purified APE1, fluorogenic abasic-site DNA cleavage; Potency, µM (series often up to 57.1 µM), usual class: inhibitors; 750 tested, 44% active; also: nearly all actives have a fitted effect of over 30% in size
# APE1 FP – qHTS FP-Based Assay for Inhibitors of the Human Apurinic/apyrimidinic Endonuclease 1 (APE1); Potency, µM (highest dose often 28.5 µM), actives largely listed as inhibitors; 480 tested, 7% active; AID 2573, 2010; shares compounds with APE1 inh-1; APE1 binding to TAMRA-labelled double-stranded DNA, fluorescence polarization displacement
# BLM inh-2 – qHTS Confirmation Assay for Inhibitors of Bloom's syndrome helicase (BLM); shares compounds with BLM inh-1; BLM DNA unwinding, fluorescence quenching, biochemical; Potency, µM, most hits filed as inhibitors; 220 tested, 40% active; AID 2585, 2010;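 also: strand separation dequenches TAMRA so unwinding raises red fluorescence; series mostly up to about 69 µM; nearly all actives have a fitted effect of over 45% in size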
# RECQ1 inh-2 – Confirmation qHTS Assay for Inhibitors of RecQ-Like Dna Helicase 1 (RECQ1) - Round 2 Cherry Picks | shares compounds with RECQ1 inh-1 | recombinant RECQ1 DNA unwinding, red fluorescence | Potency, µM (highest dose often 119 µM), hits mostly inhibitors | 1,100 tested, 15% active; also: nearly all actives have a fitted effect of over 50% in size
# ADP-Glo interf – qHTS for Inhibitors of PI5P4K: ADP-Glo counter assay | shares compounds with PI5P4Ka inh | Potency, µM (titrated, usually from 76.9 µM), actives largely listed as inhibitors | ADP-Glo detection counter-screen, luciferase luminescence, no enzyme | 1,100 tested, under 10 active
# Hits are given with their value; 0 = inactive; ? = inconclusive; - = not tested or not shown; [ ] = another dose, or the depositor's remark. Unless noted, calls follow the shape of the dose curve; as a rule, active = well fitted curve in the direction sought with a large enough effect; inconclusive = small, poorly fitted or top-dose-only effect, or another doubt; inactive = no such curve, though single readings can be large; an effect the other way counts as inactive or inconclusive.
SMILES,APE1 inh-1,PI5P4Ka inh,BLM inh-1,FEN1 inh,RECQ1 inh-1,WRN helicase inh,BLM inh-2,others
CCOC(=O)CSc1nc2ccc(NC(=O)CSc3nnnn3Cc3ccccc3)cc2s1,0,0,0,0,0,0,-,ADP-Glo interf=0
O=C(CSc1nc(-c2ccc(F)cc2)nc2c1Cc1ccccc1O2)Nc1ccc(C(=O)O)cc1,?,0,8.91µM,?,?,?,28.9µM,DNA dye displace=3.16µM;Endo IV inh=?;APE1 inh-2=4.47µM;APE1 FP=0
COc1ccccc1CNc1nc(NCc2ccccc2OC)c2sccc2n1,-,-,-,-,-,0,-,ADP-Glo interf=0
COc1ccc(-c2nc(-c3ccccc3)c(-c3ccc(F)cc3)[nH]2)c(OC)c1C,-,-,0,0,-,-,-,
CSc1nc(N(C)CCO)c2sc3nc(-c4ccco4)c4c(c3c2n1)CCC4,0,-,20µM,45µM,?,22µM,?,
COCCOC(=O)c1[nH]c2c(c1C)C(=O)CC(c1ccco1)C2 (configuration not stated),18µM,-55,?,?,35µM,?,-,DNA dye displace=0;Endo IV inh=0;APE1 inh-2=7.9µM;APE1 FP=0;RECQ1 inh-2=?;ADP-Glo interf=0
O=C1SC(SCc2ccccc2)=N/C1=C\c1ccco1,?,-,0,?,?,50.1µM,-,DNA dye displace=?;Endo IV inh=0;APE1 inh-2=?;APE1 FP=0;RECQ1 inh-2=?
N[C@@H](CO)c1nnc([C@H](CCC(=O)O)NC(=O)C2CCNCC2)o1,0,0,0,0,0,0,-,
O=C(Oc1ccc2c(c1)OCO2)c1cc2c(s1)CCC2,?,-53,0,?,?,?,-,DNA dye displace=0;Endo IV inh=0;APE1 inh-2=11µM;APE1 FP=?;ADP-Glo interf=0
CC1=NN(c2ccccc2)C(=O)/C1=C/c1c(O)n(-c2ccc(F)c(Cl)c2)[nH]c1=O,0,?,18µM,?,0,?,36µM,
O=C(CCl)Nc1ccccc1Sc1ccccc1,0,0,8.9µM,0,0,0,13µM,
COc1ccc(NC(=O)c2cc(-c3ccco3)nc3ccccc23)cc1S(=O)(=O)N1CCOCC1,4µM,-59,?,?,?,?,-,DNA dye displace=13µM;Endo IV inh=0;APE1 inh-2=13µM;APE1 FP=?;RECQ1 inh-2=?;ADP-Glo interf=0
CCC(=O)O[C@@H]1CC(=O)O[C@H](C)C/C=C/C=C/[C@H](O)[C@H](C)C[C@H](CC=O)[C@H](O[C@@H]2O[C@H](C)[C@@H](O[C@H]3C[C@@](C)(O)[C@@H](OC(=O)CC)[C@H](C)O3)[C@H](N(C)C)[C@H]2O)[C@H]1OC,0,-,-,-,-,-,-,
CC(=O)Oc1ccc2ccccc2c1C(NC(=O)Cc1ccccc1)c1ccc(Cl)cc1 (configuration not stated),0,0,0,0,?,0,-,RECQ1 inh-2=0
O=C(Nc1nnc(Cc2ccc(Cl)cc2)s1)C1CCN(C(=O)c2ccco2)CC1,-,-,-,0,-,-,-,
Cc1cccc(NC(=O)C2C(c3ccccc3)C2(Cl)Cl)c1 (configuration not stated),0,0,0,?,?,0,-,RECQ1 inh-2=0
c1ccc(Nc2nc(NCC3CCCO3)c3ccccc3n2)cc1 (configuration not stated),0,?,0,0,0,0,-,
CC1Cc2ccccc2N1C(=O)CN1CCN(S(=O)(=O)c2ccc3c(c2)OCCCO3)CC1 (configuration not stated),-,0,-,-,-,0,-,
O=C(O)CSc1cc(C(=O)c2ccccc2O)cn2c(=O)c3c(-c4ccccc4)csc3nc12,0,-53,28µM,?,0,?,?,
O=C(OCC(=O)N1CCCCCC1)c1ccc(Cl)c(S(=O)(=O)N2CCCC2)c1,?,-61,0,0,0,0,-,DNA dye displace=0;Endo IV inh=0;APE1 inh-2=?;APE1 FP=0;ADP-Glo interf=0
O=C(CSc1nc2[nH]c(=O)cc(O)c2s1)Nc1cc(Cl)cc(Cl)c1,0[12.4 µM],?,0,0,-,0,-,
O=C(CSc1nc(O)cc(=O)[nH]1)Nc1ccc2c(c1)CCC2,0,-,22µM,?,0,?,0,
Cc1cc2nc(NC(=O)C3(C)CCN3C(=O)C(C)C)[nH]c2cc1C (configuration not stated),-,?,-,-,-,0,-,ADP-Glo interf=0
O=C(CCO)c1ccc(O)cc1,1.6µM,-65,25µM,22µM,25µM,28µM,-,DNA dye displace=0;Endo IV inh=?;APE1 inh-2=1.3µM;APE1 FP=0
